Measurements taken from paper PMC9911399, “Two distinct binding modes provide the RNA-binding protein RbFox with extraordinary sequence specificity”.
Where a chain is given by its changes, count along the chain named. In all, about 16,000 sequences were measured (“ka relative to ugcaugu”: median about 0.0091, highest 2% from about 0.032 on). The list comes from a sample in which the highest values are over-represented; it also holds similar and randomly drawn sequences.

T1: RBFOX1 RRM (Homo sapiens, UniProt Q9NWB1 109-208)
T1 sequence: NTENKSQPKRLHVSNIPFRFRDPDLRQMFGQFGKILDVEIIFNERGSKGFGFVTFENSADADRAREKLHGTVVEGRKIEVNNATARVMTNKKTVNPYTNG

B1: GGUGGAA (DNA:RNA)
RNA: GGGAGACCGGAAUUCAGAUUGUCCGGUGGAAUUAAAUCCCGUCGUAGCCACCA
DNA 1: CAATCTGAATTCCGGTCTCCC
DNA 2: TGGTGGCTACGACGGGATT
B2: UGGCGAC (DNA:RNA)
RNA: B1 RNA with G25U, U27G, G28C, A31C
DNA 1: CAATCTGAATTCCGGTCTCCC
DNA 2: TGGTGGCTACGACGGGATT
B3: CCGGGGC (DNA:RNA)
RNA: B1 RNA with G25C, G26C, U27G, A30G, A31C
DNA 1: CAATCTGAATTCCGGTCTCCC
DNA 2: TGGTGGCTACGACGGGATT
B4: ACUCUUG (DNA:RNA)
RNA: B1 RNA with G25A, G26C, G28C, G29U, A30U, A31G
DNA 1: CAATCTGAATTCCGGTCTCCC
DNA 2: TGGTGGCTACGACGGGATT
B5: GAGUGCG (DNA:RNA)
RNA: B1 RNA with G26A, U27G, G28U, A30C, A31G
DNA 1: CAATCTGAATTCCGGTCTCCC
DNA 2: TGGTGGCTACGACGGGATT
B6: UGCCUUA (DNA:RNA)
RNA: B1 RNA with G25U, U27C, G28C, G29U, A30U
DNA 1: CAATCTGAATTCCGGTCTCCC
DNA 2: TGGTGGCTACGACGGGATT
B7: UUUUCUC (DNA:RNA)
RNA: B1 RNA with G25U, G26U, G28U, G29C, A30U, A31C
DNA 1: CAATCTGAATTCCGGTCTCCC
DNA 2: TGGTGGCTACGACGGGATT
B8: UUGUCUC (DNA:RNA)
RNA: GGGAGACCGGAAUUCAGAUUGUCCUUGUCUCUUAAAUCCCGUCGUAGCCACCA
DNA 1: CAATCTGAATTCCGGTCTCCC
DNA 2: TGGTGGCTACGACGGGATT
B9: UUCAGGC (DNA:RNA)
RNA: B8 RNA with G27C, U28A, C29G, U30G
DNA 1: CAATCTGAATTCCGGTCTCCC
DNA 2: TGGTGGCTACGACGGGATT
B10: CAGCAUA (DNA:RNA)
RNA: B8 RNA with U25C, U26A, U28C, C29A, C31A
DNA 1: CAATCTGAATTCCGGTCTCCC
DNA 2: TGGTGGCTACGACGGGATT
B11: AGCAUGG (DNA:RNA)
RNA: B1 RNA with G25A, U27C, G28A, G29U, A30G, A31G
DNA 1: CAATCTGAATTCCGGTCTCCC
DNA 2: TGGTGGCTACGACGGGATT
B12: AUGCUGC (DNA:RNA)
RNA: B8 RNA with U25A, U28C, C29U, U30G
DNA 1: CAATCTGAATTCCGGTCTCCC
DNA 2: TGGTGGCTACGACGGGATT
B13: AGCAUUG (DNA:RNA)
RNA: B1 RNA with G25A, U27C, G28A, G29U, A30U, A31G
DNA 1: CAATCTGAATTCCGGTCTCCC
DNA 2: TGGTGGCTACGACGGGATT
B14: ACCAUGC (DNA:RNA)
RNA: B8 RNA with U25A, U26C, G27C, U28A, C29U, U30G
DNA 1: CAATCTGAATTCCGGTCTCCC
DNA 2: TGGTGGCTACGACGGGATT
B15: AGCAUGU (DNA:RNA)
RNA: B1 RNA with G25A, U27C, G28A, G29U, A30G, A31U
DNA 1: CAATCTGAATTCCGGTCTCCC
DNA 2: TGGTGGCTACGACGGGATT
B16: AUGCUUG (DNA:RNA)
RNA: B8 RNA with U25A, U28C, C29U, C31G
DNA 1: CAATCTGAATTCCGGTCTCCC
DNA 2: TGGTGGCTACGACGGGATT
B17: AGCCAUG (DNA:RNA)
RNA: B1 RNA with G25A, U27C, G28C, G29A, A30U, A31G
DNA 1: CAATCTGAATTCCGGTCTCCC
DNA 2: TGGTGGCTACGACGGGATT
B18: ACCAUGG (DNA:RNA)
RNA: GGGAGACCGGAAUUCAGAUUGUCCACCAUGGUUAAAUCCCGUCGUAGCCACCA
DNA 1: CAATCTGAATTCCGGTCTCCC
DNA 2: TGGTGGCTACGACGGGATT
B19: CAGCAUG (DNA:RNA)
RNA: B8 RNA with U25C, U26A, U28C, C29A, C31G
DNA 1: CAATCTGAATTCCGGTCTCCC
DNA 2: TGGTGGCTACGACGGGATT
B20: CAGCAUC (DNA:RNA)
RNA: B8 RNA with U25C, U26A, U28C, C29A
DNA 1: CAATCTGAATTCCGGTCTCCC
DNA 2: TGGTGGCTACGACGGGATT
B21: ACCAUGU (DNA:RNA)
RNA: B18 RNA with G31U
DNA 1: CAATCTGAATTCCGGTCTCCC
DNA 2: TGGTGGCTACGACGGGATT
B22: CAACUAC (DNA:RNA)
RNA: B18 RNA with A25C, C26A, C27A, A28C, G30A, G31C
DNA 1: CAATCTGAATTCCGGTCTCCC
DNA 2: TGGTGGCTACGACGGGATT
B23: UGACGCG (DNA:RNA)
RNA: B1 RNA with G25U, U27A, G28C, A30C, A31G
DNA 1: CAATCTGAATTCCGGTCTCCC
DNA 2: TGGTGGCTACGACGGGATT
B24: UACCGAU (DNA:RNA)
RNA: B1 RNA with G25U, G26A, U27C, G28C, A31U
DNA 1: CAATCTGAATTCCGGTCTCCC
DNA 2: TGGTGGCTACGACGGGATT
B25: GACGCUG (DNA:RNA)
RNA: B18 RNA with A25G, C26A, A28G, U29C, G30U
DNA 1: CAATCTGAATTCCGGTCTCCC
DNA 2: TGGTGGCTACGACGGGATT
B26: GGAUCUC (DNA:RNA)
RNA: B8 RNA with U25G, U26G, G27A
DNA 1: CAATCTGAATTCCGGTCTCCC
DNA 2: TGGTGGCTACGACGGGATT
B27: GGGAAUC (DNA:RNA)
RNA: B8 RNA with U25G, U26G, U28A, C29A
DNA 1: CAATCTGAATTCCGGTCTCCC
DNA 2: TGGTGGCTACGACGGGATT
B28: GUUAAUC (DNA:RNA)
RNA: B8 RNA with U25G, G27U, U28A, C29A
DNA 1: CAATCTGAATTCCGGTCTCCC
DNA 2: TGGTGGCTACGACGGGATT
B29: GGAUCUU (DNA:RNA)
RNA: B8 RNA with U25G, U26G, G27A, C31U
DNA 1: CAATCTGAATTCCGGTCTCCC
DNA 2: TGGTGGCTACGACGGGATT
B30: GGAGAUC (DNA:RNA)
RNA: B1 RNA with U27A, G29A, A30U, A31C
DNA 1: CAATCTGAATTCCGGTCTCCC
DNA 2: TGGTGGCTACGACGGGATT
B31: GCGGAUC (DNA:RNA)
RNA: B8 RNA with U25G, U26C, U28G, C29A
DNA 1: CAATCTGAATTCCGGTCTCCC
DNA 2: TGGTGGCTACGACGGGATT
B32: GGAGUCU (DNA:RNA)
RNA: B1 RNA with U27A, G29U, A30C, A31U
DNA 1: CAATCTGAATTCCGGTCTCCC
DNA 2: TGGTGGCTACGACGGGATT
B33: CGGAUCU (DNA:RNA)
RNA: B18 RNA with A25C, C26G, C27G, G30C, G31U
DNA 1: CAATCTGAATTCCGGTCTCCC
DNA 2: TGGTGGCTACGACGGGATT
B34: GGGGAUC (DNA:RNA)
RNA: B1 RNA with U27G, G29A, A30U, A31C
DNA 1: CAATCTGAATTCCGGTCTCCC
DNA 2: TGGTGGCTACGACGGGATT
B35: GGGAGUC (DNA:RNA)
RNA: B1 RNA with U27G, G28A, A30U, A31C
DNA 1: CAATCTGAATTCCGGTCTCCC
DNA 2: TGGTGGCTACGACGGGATT
B36: GGGAUCU (DNA:RNA)
RNA: B18 RNA with A25G, C26G, C27G, G30C, G31U
DNA 1: CAATCTGAATTCCGGTCTCCC
DNA 2: TGGTGGCTACGACGGGATT
B37: CGGAGUC (DNA:RNA)
RNA: B8 RNA with U25C, U26G, U28A, C29G
DNA 1: CAATCTGAATTCCGGTCTCCC
DNA 2: TGGTGGCTACGACGGGATT

target: T1, RBFOX1 RRM; experiment: EMSA; HiTS-Eq, 1 nM pool, 10 min; buffer printed only for the single-RNA assays: 10 mM Tris pH 7.5, 150 mM NaCl, 3.4 mM EDTA, 0.001% NP-40, 30 C; settings: tags: His6 N-terminal (pET28a); label: 5' 32P
Summary of the method: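 Purified wild-type or mutant RbFox RRM at increasing concentrations was equilibrated with 1 nM of 5′-radiolabelled RNA carrying 7 randomized nucleotides for 10 min in 50 µL. Unbound RNA was separated by 8% native PAGE and sequenced. Relative association constants came from read-count changes of each RNA species compared with the control reaction, normalised to the cognate motif.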

Row | Binder | binding signal
1 | B1 | 0.00994 KA relative to UGCAUGU
2 | B2 | 0.00695 KA relative to UGCAUGU
3 | B3 | 0.0147 KA relative to UGCAUGU
4 | B4 | 0.0078 KA relative to UGCAUGU
5 | B5 | 0.0156 KA relative to UGCAUGU
6 | B6 | 0.00671 KA relative to UGCAUGU
7 | B7 | 0.0162 KA relative to UGCAUGU
8 | B8 | 0.0203 KA relative to UGCAUGU
9 | B9 | 0.0127 KA relative to UGCAUGU
10 | B10 | 0.00331 KA relative to UGCAUGU
11 | B11 | 0.347 KA relative to UGCAUGU
12 | B12 | 0.00746 KA relative to UGCAUGU
13 | B13 | 0.0104 KA relative to UGCAUGU
14 | B14 | 0.00513 KA relative to UGCAUGU
15 | B15 | 0.738 KA relative to UGCAUGU
16 | B16 | 0.0339 KA relative to UGCAUGU
17 | B17 | 0.0102 KA relative to UGCAUGU
18 | B18 | 0.00726 KA relative to UGCAUGU
19 | B19 | 0.665 KA relative to UGCAUGU

Row | Binder | binding signal
20 | B20 | 0.0124 KA relative to UGCAUGU
21 | B21 | 0.00472 KA relative to UGCAUGU
22 | B22 | 0.000393 KA relative to UGCAUGU
23 | B23 | 0.0215 KA relative to UGCAUGU
24 | B24 | 0.00545 KA relative to UGCAUGU
25 | B25 | 0.0241 KA relative to UGCAUGU
26 | B26 | 0.0209 KA relative to UGCAUGU
27 | B27 | 0.0328 KA relative to UGCAUGU
28 | B28 | 0.00989 KA relative to UGCAUGU
29 | B29 | 0.0133 KA relative to UGCAUGU
30 | B30 | 0.0208 KA relative to UGCAUGU
31 | B31 | 0.00958 KA relative to UGCAUGU
32 | B32 | 0.0284 KA relative to UGCAUGU
33 | B33 | 0.0232 KA relative to UGCAUGU
34 | B34 | 0.0348 KA relative to UGCAUGU
35 | B35 | 0.0339 KA relative to UGCAUGU
36 | B36 | 0.0381 KA relative to UGCAUGU
37 | B37 | 0.0303 KA relative to UGCAUGU
